# In the library only some 5.4% were active in any assay of this set; here they are far more common.
# Beta cell apopt – blocks beta cell apoptosis | AID 435005 | INS-1E cytokine-induced death, ATP luminescence, 48 h; percent of positive-control rescue, neutral wells zero | protection from apoptosis, % (no concentration beside the values) | 300,000 tested, 0.8% active;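 active = Every replicate reaches about 75%, or at least half do and their mean reaches it too, limit read from the data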;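 note: 0% = cytokine-treated negative control wells and 100% = positive control rescue; higher means more ATP so stronger rescue from cytokine killing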
# Mdm2 MdmX PPI – disrupts the human Mdm2-MdmX interaction; O15151+Q00987; SaOS-2 split-luciferase Mdm2/MdmX complementation, luminescence; inhibition, % at 8 µM; 330,000 tested, 3% active;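 active = inhibition of at least 50% at 8 µM in the primary screen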
# Target sequence (O15151 whole entry, looked up): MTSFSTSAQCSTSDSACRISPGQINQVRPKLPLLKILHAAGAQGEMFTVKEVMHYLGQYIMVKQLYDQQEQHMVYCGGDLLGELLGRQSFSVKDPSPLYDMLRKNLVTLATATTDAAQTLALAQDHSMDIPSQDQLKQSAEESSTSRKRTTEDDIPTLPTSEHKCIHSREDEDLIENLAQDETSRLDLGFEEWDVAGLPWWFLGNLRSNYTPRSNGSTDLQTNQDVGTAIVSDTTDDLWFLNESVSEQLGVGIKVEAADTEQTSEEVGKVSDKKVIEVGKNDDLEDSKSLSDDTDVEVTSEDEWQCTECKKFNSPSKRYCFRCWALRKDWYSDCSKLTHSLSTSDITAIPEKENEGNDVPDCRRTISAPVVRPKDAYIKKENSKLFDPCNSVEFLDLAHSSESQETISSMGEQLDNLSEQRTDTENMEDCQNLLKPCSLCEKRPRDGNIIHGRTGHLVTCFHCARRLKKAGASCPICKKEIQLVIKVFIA
# Target sequence (Q00987 whole entry, looked up): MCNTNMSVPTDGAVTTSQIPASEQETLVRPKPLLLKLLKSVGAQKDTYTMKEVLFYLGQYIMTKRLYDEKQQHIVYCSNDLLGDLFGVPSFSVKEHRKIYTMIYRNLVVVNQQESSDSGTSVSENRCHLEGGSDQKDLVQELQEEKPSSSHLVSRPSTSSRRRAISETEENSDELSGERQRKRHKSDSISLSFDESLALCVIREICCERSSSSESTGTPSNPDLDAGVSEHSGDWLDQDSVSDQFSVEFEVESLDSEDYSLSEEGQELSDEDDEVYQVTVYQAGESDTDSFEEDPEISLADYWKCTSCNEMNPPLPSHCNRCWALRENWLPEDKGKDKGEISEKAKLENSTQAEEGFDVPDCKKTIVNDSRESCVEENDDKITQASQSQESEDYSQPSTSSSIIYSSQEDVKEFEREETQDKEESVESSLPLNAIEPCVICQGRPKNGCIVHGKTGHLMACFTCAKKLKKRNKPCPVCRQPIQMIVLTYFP
# CSC inhib – cancer stem cell inhibition; inhibition, % at 7.5 µM; 300,000 tested, 1.1% active; cancer stem cell-like cells viability, luminescence; AID 2717; in the data active = inhibition above about 75%; tested in HMLE shEcad cells
# MPTP block – permeability transition pore inhibition. isolated mouse mitochondria, Ca2+ swelling absorbance, 30 min. inhibition, % at 10 µM. 360,000 tested, 1.4% active;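 active = inhibition of 50% or more, scaled per plate between neutral and stimulator controls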;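 note: 0% = DMSO wells given calcium and 100% = 1 mM EGTA wells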
# SKKanGAS inh – SKKanGAS growth inhibition. S. pyogenes SKKanGAS, kanamycin growth, BacTiter-Glo, 6 h. inhibition, % at 7.5 µM. 300,000 tested, 1.3% active. AID 1662;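 active = mean replicate score, as percent of positive control median, at least 50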;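 note: strain carries kanamycin resistance gene driven by streptokinase promoter and grows in 40 µg/ml kanamycin; loss of luminescence reflects streptokinase promoter inhibition or plain growth inhibition; 0% = median of DMSO wells and 100% = positive control at its reference dose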
# Calb FLC – C. albicans growth modulation with fluconazole; C. albicans CaCi-2 (fluconazole-resistant clinical isolate) + fluconazole, Alamar Blue growth, 48 h; growth inhibition, % (test concentration not listed); 300,000 tested, 0.57% active;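 active = growth inhibition above about 58% in most replicates, limit read from the data, passing the limit was not always enough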;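 note: all wells also contain fluconazole at 8 µg/ml as a sub-toxic cotreatment; 0% = median of DMSO wells and 100% = median of geldanamycin control wells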
# Mdm2 MdmX conf – human Mdm2/MdmX binding inhibition, confirmed; 10,000 tested, 55% active; inhibition, % at 8 µM; shares compounds with Mdm2 MdmX PPI; luminescent assay; in the data active = inhibition above about 40%
# Full FLuc ctr – inhibits full-length luciferase, flagging false Mdm2/MdmX hits; shares compounds with Mdm2 MdmX PPI; SaOS-2 full-length luciferase counterscreen, luminescence; inhibition, % at 8 µM; 6,200 tested, 77% active; AID 504607;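 active = mean inhibition at 8 µM reaching about 37%, which flags the compound as non-specific, limit read from the data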;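 note: p53-null SaOS-2 cells with luciferase driven by a doxycycline-inducible promoter; compound on cells about two nights before reading with doxycycline added after day one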
# Numbers without * were called inactive; ? = inconclusive; . = no result given.
SMILES,Beta cell apopt,Mdm2 MdmX PPI,CSC inhib,MPTP block,SKKanGAS inh,Calb FLC,Mdm2 MdmX conf,Full FLuc ctr
CCN(CC(=O)Nc1c(F)cccc1F)C(=O)Cc1ccc(OC)c(S(=O)(=O)N2CCOCC2)c1,-2.2,3.4,-1.0,-1.4,-3.7,0.6,.,.
N/C(=N\OC(=O)c1ccc2c(c1)OCO2)c1cccc(Br)c1,-9.2,10.1,-9.3,-2.0,-2.9,13.8,.,.
Cc1ccc(OCC(=O)Nc2cnn(CCCC(=O)O)c2)c([N+](=O)[O-])c1,-2.1,34.3,-11.9,-2.0,-11.2,-3.8,.,.
O=C(NC(Nc1cc(C(F)(F)F)ccc1Cl)C(=O)c1ccccc1)c1ccccc1 (configuration not stated),13.5,51.6*,13.3,8.7,5.2,-7.4,8.3,.
COc1ccc(C(=O)C(CN2CCCC2)c2ccccc2)cc1 (configuration not stated),-46.1,98.7*,86.2*,0.2,0.5,79.7*,64.0*,27.6
C=CCNc1nc(N)c(C(=C(C#N)C#N)c2ccc(Br)cc2)s1,15.9,50.5*,23.1,1.6,-21.0,-4.6,41.9*,87.8*
CC(=O)Oc1ccc2c(=O)c(/C=N/c3cc(=O)[nH]c(=S)[nH]3)coc2c1,0.8,5.3,20.0,1.5,1.1,-2.3,.,.
CO/N=C/NC(=O)N1OC[C@@H]2COc3ccc4ccccc4c3[C@@H]21,-1.0,22.4,-18.0,3.7,2.8,2.7,.,.
CC1(C(=O)NS(=O)(=O)c2ccc(Cl)s2)CCN1C(=O)Cc1cc(F)ccc1F (configuration not stated),.,.,.,-0.3,.,.,.,.
Cc1oc(-c2cccc(F)c2)nc1CN1CCCN(C(=O)c2ccco2)CC1,1.2,30.2,4.4,-4.1,-1.0,0.8,.,.
COc1cccc(C2C(C#N)=C(N)Oc3cc(N)ccc32)c1OC (configuration not stated),.,-9.0,-16.5,1.4,-1.1,-5.9,.,.
Cn1nnnc1Sc1ncnc2scc(-c3cccc(F)c3)c12,4.7,97.7*,-2.3,-2.1,.,.,98.6*,53.4*
C=CCOc1ccc(C(=O)/C=C2/C(=O)Nc3ccccc32)cc1,8.8,52.1*,24.7,0.1,7.3,13.4,15.7,.
Cc1ccc(CS(=O)(=O)c2ncc(Cl)c(C(=O)Nc3nnc(C(C)C)s3)n2)cc1,-7.4,96.4*,110.9*,-1.1,-2.4,-4.0,38.0,0.2
COc1cc2[nH]c(=O)n(CCC(=O)N3CCN(c4cc(Cl)ccc4C)CC3)c(=O)c2cc1OC,6.7,75.3*,0.0,-0.6,9.9,10.0,12.6,.
CCc1nnc(NC(=O)CCC(=O)N2CCN(CCOc3ccc(C)cc3)CC2)s1,4.0,-12.8,-10.9,0.0,2.6,-7.6,.,.
CCn1c(SCC(=O)Nc2cc(C)on2)nc2c([nH]c3ccccc32)c1=O,26.2,64.8*,-8.0,1.4,-0.5,4.3,25.7,.
CCOC(=O)c1c(NC(=O)c2ccccc2N(C)S(=O)(=O)c2ccccc2)sc2c1CCCC2,24.6,55.0*,69.2,2.6,3.2,-4.5,60.4*,66.5*
CCOC(=O)c1oc2ccccc2c1COC(=O)CNC(=O)c1ccco1,-5.4,-22.2,-6.9,-2.4,-2.4,1.9,.,.
COc1ccc(Cc2nnc(SCC(=O)NCc3ccco3)o2)cc1,-7.3,3.9,3.7,-1.6,0.4,?,.,.
CCn1c(C)cc(C(=O)COC(=O)c2ccccc2[N+](=O)[O-])c1C,32.3,96.3*,7.2,-0.8,.,.,96.3*,53.2*
O=C(NCCCN1CCCC1)c1ccc2c(Cl)c3c(nc2c1)CCCC3,-0.8,71.7*,7.4,0.2,5.5,18.9,50.7*,44.8*
Nc1nc(Nc2ccccc2)nc(NCc2ccco2)c1[N+](=O)[O-],-7.7,18.4,27.8,1.8,-2.7,41.5,.,.
O=c1[nH]cccc1-c1nc2ccccc2n1Cc1cccc(F)c1,-3.9,4.7,-14.0,0.0,-2.2,-2.6,.,.
CCN(CC(=O)Nc1cccc(OC)c1)C(=O)c1cccc(S(=O)(=O)N2CCc3ccccc32)c1,-6.3,.,.,-0.1,.,.,.,.
Cc1cccc(CNc2ncnc3ccc(-c4ccoc4)cc23)c1,-15.7,78.8*,1.3,2.5,.,.,64.2*,23.8
Cc1ccc(OCCn2cnc3c(N)ncnc32)cc1,3.8,71.9*,-31.6,0.2,-2.7,32.0,11.3,.
